Drawing on PubChem BioAssay, this text covers growth inhibition, inhibition and outcome for 22 compounds.

The nature of experiment [1]: antimalarial activity against Dd2 strain (AID 2302;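 active = growth inhibition above 50% at the single 2 µM test dose, taken to imply half-maximal potency below 2 µM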;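 also: 0% = DMSO untreated growth and 100% = chloroquine plus artemisinin killed control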). The note with it: P. falciparum Dd2 in RBCs, LDH growth readout, 72 h; at 2 µM; stronger effect = higher value.
Experiment [2] is described as follows: human hepatoma cell viability loss – ATP luminescence, cytotoxicity control for P. falciparum antimalarial project, primary screen (AID 2303;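 active = inhibition above 50%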;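 also: 0% = DMSO wells and 100% = digitonin-killed cells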). The note with it: HepG2 viability, 24-48 h, at 10 µM, stronger effect = higher value.
The target of experiment [3] is L-lactate dehydrogenase (Plasmodium falciparum (isolate CDC / Honduras)) (UniProt Q27743). The experiment in a line: PfLDH activity inhibition – cell lysate, 3D7 strain, counter-screen for P. falciparum growth inhibition project (AID 2304).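 Also: 0% = vehicle and 100% = reference inhibitor.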 The note with it: P. falciparum 3D7 crude extract, LDH APAD/NBT absorbance; at 2 µM; stronger effect = higher value. Background: A counterscreen serves to expose hits that act by an unwanted route or on another target.

A short description of experiment [4]: inhibition of 3D7 malaria parasite growth – strain 3D7 (AID 2306).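 Also: 0% = DMSO wells and 100% = chloroquine plus artemisinin control wells.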 The note with it: P. falciparum 3D7 erythrocytic growth, LDH absorbance, 72 h; at 2 µM; stronger effect = higher value.
Experiment [5] has as its target Calcium-dependent protein kinase 1 (Plasmodium falciparum (isolate 3D7)) (UniProt P62344). The experiment in a line: PfCDPK1 kinase inhibitors, biochemical, TCAMS library (AID 1159585; cut-off not given, nearly all actives have IC50 up to about 0.98 µM;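 also: inhibitors leave more ATP so luminescence rises with inhibition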). The note with it: recombinant PfCDPK1, Kinase-Glo ATP depletion luminescence.
Experiment [6] deals with Plasmodium falciparum protein kinase 6 (PK6, PF3D7_1337100) (UniProt Q8IDW1). Kind of experiment: PfPK6 kinase inhibitors, biochemical, TCAMS library (AID 1159586). The note with it: recombinant PfPK6, Kinase-Glo ATP depletion luminescence. For orientation: In Kinase-Glo more light means more ATP remaining.
Experiment [7] deals with Protein kinase 7 (PK7), Plasmodium falciparum 3D7 (PF3D7_0213400) (UniProt Q7YTF7). The experiment in a line: inhibition of Plasmodium PK7 catalytic activity – biochemical, TCAMS antimalarial set, Kinase-Glo luminescence (AID 1159587). The note with it: recombinant PfPK7, Kinase-Glo ATP depletion luminescence.
In experiment [8] the target is Calcium-dependent protein kinase 4 (Plasmodium falciparum (isolate 3D7)) (UniProt Q8IBS5). The experiment in a line: PfCDPK4 kinase inhibitors, biochemical, TCAMS library (AID 1159588; cut-off not given, nearly all actives have IC50 up to about 0.91 µM). Conditions: recombinant PfCDPK4, Kinase-Glo ATP depletion luminescence.

Usually inhibition stands for the relative decrease from the control value, in per cent.

Where “and” joins values, the source holds several entries; their conditions need not be identical. Equal entries are not always repeated. A number with no mark means an inactive call. For some assays here: Measured potencies and affinities stand elsewhere. Calls of active or inactive are those of the source. Unless noted, no rule for the calls is given here.

Chain of Calcium-dependent protein kinase 4 (Plasmodium falciparum (isolate 3D7)) (Q8IBS5 whole entry, looked up): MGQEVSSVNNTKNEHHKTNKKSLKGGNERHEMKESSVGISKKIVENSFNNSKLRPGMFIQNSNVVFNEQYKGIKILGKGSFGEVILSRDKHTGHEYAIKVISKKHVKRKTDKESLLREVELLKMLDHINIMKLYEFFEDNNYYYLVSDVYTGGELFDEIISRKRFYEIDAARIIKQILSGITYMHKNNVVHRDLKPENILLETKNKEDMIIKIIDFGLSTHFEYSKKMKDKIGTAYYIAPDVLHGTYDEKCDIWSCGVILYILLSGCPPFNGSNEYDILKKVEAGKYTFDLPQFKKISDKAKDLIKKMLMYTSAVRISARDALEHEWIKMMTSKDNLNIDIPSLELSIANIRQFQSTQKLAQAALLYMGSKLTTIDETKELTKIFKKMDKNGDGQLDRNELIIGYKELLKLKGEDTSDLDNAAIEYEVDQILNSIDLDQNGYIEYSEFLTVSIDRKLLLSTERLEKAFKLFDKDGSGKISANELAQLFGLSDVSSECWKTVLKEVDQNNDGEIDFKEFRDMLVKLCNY
Chain of Calcium-dependent protein kinase 1 (Plasmodium falciparum (isolate 3D7)) (P62344 whole entry, looked up): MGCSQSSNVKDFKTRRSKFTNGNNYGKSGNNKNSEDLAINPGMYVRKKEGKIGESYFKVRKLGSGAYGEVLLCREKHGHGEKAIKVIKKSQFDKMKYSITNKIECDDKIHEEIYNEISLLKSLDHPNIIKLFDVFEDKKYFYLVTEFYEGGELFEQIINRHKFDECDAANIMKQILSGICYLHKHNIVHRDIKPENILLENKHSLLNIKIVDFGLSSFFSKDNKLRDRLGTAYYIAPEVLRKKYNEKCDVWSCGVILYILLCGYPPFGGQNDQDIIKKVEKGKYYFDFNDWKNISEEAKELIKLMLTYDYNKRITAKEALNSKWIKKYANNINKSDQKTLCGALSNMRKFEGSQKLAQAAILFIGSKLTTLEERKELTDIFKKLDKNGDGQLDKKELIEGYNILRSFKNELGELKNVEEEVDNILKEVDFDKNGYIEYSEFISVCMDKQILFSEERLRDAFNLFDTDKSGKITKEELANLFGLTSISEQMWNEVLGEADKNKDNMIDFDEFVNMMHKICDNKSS
Chain of Protein kinase 7 (PK7), Plasmodium falciparum 3D7 (PF3D7_0213400) (Q7YTF7 1-343): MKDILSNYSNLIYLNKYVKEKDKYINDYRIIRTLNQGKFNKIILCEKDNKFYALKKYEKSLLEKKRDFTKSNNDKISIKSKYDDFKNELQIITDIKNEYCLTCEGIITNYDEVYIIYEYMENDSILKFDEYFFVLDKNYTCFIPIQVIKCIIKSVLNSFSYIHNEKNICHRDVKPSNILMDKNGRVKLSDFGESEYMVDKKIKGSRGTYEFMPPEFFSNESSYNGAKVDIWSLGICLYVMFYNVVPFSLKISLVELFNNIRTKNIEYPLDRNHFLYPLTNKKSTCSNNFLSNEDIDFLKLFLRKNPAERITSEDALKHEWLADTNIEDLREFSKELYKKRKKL
Chain of L-lactate dehydrogenase (Plasmodium falciparum (isolate CDC / Honduras)) (Q27743 whole entry, looked up): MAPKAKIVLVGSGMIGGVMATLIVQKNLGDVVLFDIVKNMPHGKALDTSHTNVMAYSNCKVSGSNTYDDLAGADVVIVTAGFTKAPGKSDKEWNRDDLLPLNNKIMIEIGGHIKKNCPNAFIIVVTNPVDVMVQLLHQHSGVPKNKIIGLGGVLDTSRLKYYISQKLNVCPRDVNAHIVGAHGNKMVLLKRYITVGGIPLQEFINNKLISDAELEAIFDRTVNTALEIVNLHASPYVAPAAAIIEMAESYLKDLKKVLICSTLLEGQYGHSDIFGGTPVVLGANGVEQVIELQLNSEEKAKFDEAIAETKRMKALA
Chain of Plasmodium falciparum protein kinase 6 (PK6, PF3D7_1337100) (Q8IDW1 1-305): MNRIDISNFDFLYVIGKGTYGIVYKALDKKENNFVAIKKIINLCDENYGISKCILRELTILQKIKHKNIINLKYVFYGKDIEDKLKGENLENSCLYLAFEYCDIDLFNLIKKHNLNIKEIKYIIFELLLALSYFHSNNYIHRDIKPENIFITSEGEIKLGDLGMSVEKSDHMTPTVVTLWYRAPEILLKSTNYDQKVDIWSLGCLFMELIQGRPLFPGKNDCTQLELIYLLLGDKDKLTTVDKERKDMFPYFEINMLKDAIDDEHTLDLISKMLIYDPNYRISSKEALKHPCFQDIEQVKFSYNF

Turning to `CCN(Cc1ccccc1)CC(O)c1ccc(Cl)c(Cl)c1` (stereo unspecified), the growth inhibition in experiment [1] was 71% (active); in experiment [4] it was 96% (active). Further, the inhibition is 2% in experiment [2] and 1% in experiment [3]. Besides, the outcome in experiment [5], in experiment [6], in experiment [7] and in experiment [8] was inactive.

On to `COc1ccc(CC(C)NCC(O)c2cccc(Cl)c2)cc1C` (stereo unspecified), for which the growth inhibition in experiment [1] was 78% (active); in experiment [4], 89% (active). The inhibition in experiment [2] was 11%; in experiment [3] it was -6%. The outcome in experiment [5], in experiment [6], in experiment [7] and in experiment [8] was inactive.

As to `COC(=O)c1ccc(C[C@@H](C)NC[C@H](O)c2cccc(C(F)(F)F)c2)cc1`, the growth inhibition in experiment [1] is 93% (active) and 87% (active); in experiment [4], 97% (active). Further, the inhibition in experiment [2] was 1% and -5%; in experiment [3] it was -6% and -2%. The outcome in experiment [5], in experiment [6], in experiment [7] and in experiment [8] was inactive.

As to `Cn1nc(-c2ccc(S(=O)(=O)N3CCC(CN4CCC(c5c[nH]c6ccccc56)CC4)CC3)s2)cc1C(F)(F)F`, the growth inhibition in experiment [1] was 48%; in experiment [4] it was 93% (active). In addition, the inhibition in experiment [2] is 16%; in experiment [3], -6%. Besides, the result in experiment [5], in experiment [6], in experiment [7] and in experiment [8] was inactive.

Regarding `C1=C(c2c[nH]c3ccccc23)CCN(Cc2ccccc2)C1`, the figures for the growth inhibition in experiment [1] and in experiment [4] were 80% (active) and 91% (active), respectively. Also, the inhibition was 22% in experiment [2] and -1% in experiment [3]. Further, the outcome in experiment [5], in experiment [6], in experiment [7] and in experiment [8] was inactive.

Take `C=Cc1cc(OC)c2c(c1)c(=O)oc1c2cc(OC)c2c(O)ccc([C@H]3O[C@H]([C@@H](C)O)[C@H](O)[C@H]3O)c21`: the growth inhibition in experiment [1] is 41%; in experiment [4] it was 95% (active). In addition, the inhibition in experiment [2] was 33%; in experiment [3], 0%. The outcome in experiment [5], in experiment [6], in experiment [7] and in experiment [8] was inactive.

`COc1ccc(C=CC(=O)NC2CCC(CN3CCC(c4c[nH]c5ccccc45)CC3)CC2)cc1OC` (stereo unspecified): the growth inhibition in experiment [1] was 85% (active) and 72% (active); in experiment [4] it was 100% (active) and 101% (active). Moreover, the inhibition in experiment [2] is 15% and 14%; in experiment [3] it was 1% and -1%. Further, the outcome in experiment [5], in experiment [6], in experiment [7] and in experiment [8] was inactive.

Consider `CC(=O)C1(c2ccccc2)CCN(CCC2(c3ccc(Cl)c(Cl)c3)CN(C(=O)c3cccc(Cl)c3)CCO2)CC1` (stereo unspecified), for which the growth inhibition in experiment [1] is 61% (active); in experiment [4], 90% (active). Also, the inhibition in experiment [2] was 37%; in experiment [3], -3%. Besides, the outcome in experiment [5], in experiment [6], in experiment [7] and in experiment [8] was inactive.

On to `CC[C@@]1(O)C(=O)OCc2c1cc1n(c2=O)Cc2c-1nc1cc3c(cc1c2CN1CCOCC1)OCO3`, for which the growth inhibition in experiment [1] was 80% (active); in experiment [4], 89% (active). Moreover, the inhibition in experiment [2] is 81% (active); in experiment [3] it was 4%. The result in experiment [5], in experiment [6], in experiment [7] and in experiment [8] was inactive.

For the compound `CC(Cc1ccc(Oc2ccc(Cl)cc2)cc1)NCC(O)c1cccc(Cl)c1` (stereo unspecified), the figures for the growth inhibition in experiment [1] and in experiment [4] were 98% (active) and 99% (active), respectively. The inhibition in experiment [2] was 3%; in experiment [3] it was -2%. Further, the outcome in experiment [5], in experiment [6], in experiment [7] and in experiment [8] was inactive.

On to `COC(=O)c1ccc(CC(C)NCC(O)c2cccc(I)c2)cc1` (stereo unspecified), for which the growth inhibition in experiment [1] was 54% (active); in experiment [4] it was 87% (active). For the same compound, the values for the inhibition in experiment [2] and in experiment [3] were 15% and -2%, respectively. Besides, the result in experiment [5], in experiment [6], in experiment [7] and in experiment [8] was inactive.

With `COCCNCc1cccc(-c2ccccc2CN(C(=O)Nc2ccccc2)C2CCN(Cc3ccccc3)CC2)c1`, the figures for the growth inhibition in experiment [1] and in experiment [4] were 51% (active) and 96% (active), respectively. In addition, the values for the inhibition in experiment [2] and in experiment [3] were 30% and 1%, respectively. Also, the result in experiment [5], in experiment [6], in experiment [7] and in experiment [8] was inactive.

As for `O=S(=O)(NC1CCC(CN2CCC(c3c[nH]c4ccccc34)CC2)CC1)c1ccc(Cl)c(Cl)c1` (stereo unspecified), the growth inhibition in experiment [1] is 32%; in experiment [4], 97% (active). In addition, the inhibition was 36% in experiment [2] and 0% in experiment [3]. Further, the result in experiment [5], in experiment [6], in experiment [7] and in experiment [8] was inactive.

For `CCCCCCCn1c(=O)c(C(=O)Nc2c(C)cccc2C)c(O)c2ccccc21`, the growth inhibition in experiment [1] was 42%; in experiment [4], 90% (active). The inhibition is 6% in experiment [2] and -2% in experiment [3]. For the same compound, the outcome in experiment [5], in experiment [6], in experiment [7] and in experiment [8] was inactive.

For the compound `CC(Cc1ccc(OCc2ccccc2)cc1)NCC(O)c1cccc(Cl)c1` (stereo unspecified), the growth inhibition in experiment [1] and in experiment [4] was 99% (active) each time. In addition, the inhibition was 50% (active) in experiment [2] and 5% in experiment [3]. Also, the outcome in experiment [5], in experiment [6], in experiment [7] and in experiment [8] was inactive.

As to `Cc1ccc(C(=O)Nc2ccnc(N(C)C3CCN(Cc4cccc(O)c4)CC3)c2)cn1`, the growth inhibition in experiment [1] is 1%; in experiment [4] it was 90% (active). Also, the results for the inhibition in experiment [2] and in experiment [3] were 0% and 4%, respectively. In addition, the result in experiment [5], in experiment [6], in experiment [7] and in experiment [8] was inactive.

With `CN1CC=C(c2c[nH]c3ccc(OC(=O)c4ccccc4)cc23)C1`, the growth inhibition in experiment [1] is 97% (active); in experiment [4], 96% (active). In addition, the inhibition is 12% in experiment [2] and 1% in experiment [3]. The outcome in experiment [5], in experiment [6], in experiment [7] and in experiment [8] was inactive.

`O=C(NC1CCC(N2CCC3(CC2)C(=O)NCN3c2ccccc2)CC1)c1cc2ccccc2[nH]1` (stereo unspecified): the results for the growth inhibition in experiment [1] and in experiment [4] were 40% and 98% (active), respectively. The inhibition in experiment [2] was -2%; in experiment [3] it was 1%. For the same compound, the result in experiment [5], in experiment [6], in experiment [7] and in experiment [8] was inactive.

As for `CCCCCCCc1cc(O)c2c(c1)OC(C)(C)c1ccncc1-2`, the growth inhibition in experiment [1] was 52% (active); in experiment [4], 95% (active). The inhibition in experiment [2] was -7%; in experiment [3], 0%. Moreover, the result in experiment [5], in experiment [6], in experiment [7] and in experiment [8] was inactive.

Turning to `Cc1c(C)c2c(c(C)c1O)CC[C@@](C)(C(=O)NC1CCC(CN3CCC(c4c[nH]c5ccccc45)CC3)CC1)O2` (stereo partly specified), the growth inhibition was 57% (active) in experiment [1] and 92% (active) in experiment [4]. The inhibition is 29% in experiment [2] and -2% in experiment [3]. In addition, the outcome in experiment [5], in experiment [6], in experiment [7] and in experiment [8] was inactive.

As to `Cc1[nH]c2ccc(O)cc2c1C1CCN(CC2CCC(NC(=O)/C=C/c3ccc(Cl)c(Cl)c3)CC2)CC1` (stereo unspecified), the values for the growth inhibition in experiment [1] and in experiment [4] were 95% (active) and 102% (active), respectively. For the same compound, the figures for the inhibition in experiment [2] and in experiment [3] were 19% and 3%, respectively. Further, the outcome in experiment [5], in experiment [6], in experiment [7] and in experiment [8] was inactive.

Regarding `CC[C@H]1CN2CC[C@H]1C[C@H]2[C@H](O)c1cc(-c2ccc(Cl)c(Cl)c2)nc2ccc(OC)cc12`, the growth inhibition in experiment [1] was 99% (active); in experiment [4], 98% (active). Further, the inhibition in experiment [2] is 17%; in experiment [3] it was 6%. Also, the outcome in experiment [5], in experiment [6], in experiment [7] and in experiment [8] was inactive.
